According to PubChem BioAssay (NCI):
About 83,000 compounds went through this panel and 20% of them were active in at least one assay; those are over-represented in the sample as a whole.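 48-hour exposure, single concentration, 96-well plates; percent growth endpoint where 0 means no net growth. Active: below 10.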 Unmarked numbers belong to inactive results. The source made the active and inactive calls.

What was measured:
Experiment in all cases: NCI-60 one-dose screen, 48 h (100 = growth as untreated, 0 = no growth, -100 = all killed)
A549/ATCC NSCLC = conditions: 10 µM unless noted
DU-145 prostate = conditions: 10 µM unless noted
K-562 leukemia = conditions: 10 µM unless noted
RXF 393 renal = conditions: 10 µM unless noted
SF-295 CNS = conditions: 10 µM unless noted
UACC-257 melanoma = conditions: 10 µM unless noted
HCT-15 colon = conditions: 10 µM
LOX IMVI melanoma = conditions: 10 µM unless noted
SN12C renal = conditions: 10 µM unless noted
CAKI-1 renal = conditions: 10 µM unless noted
A498 renal = conditions: 10 µM unless noted
HL-60(TB) leukemia = conditions: 10 µM unless noted
MOLT-4 leukemia = conditions: 10 µM
OVCAR-8 ovarian = conditions: 10 µM unless noted
OVCAR-4 ovarian = conditions: 10 µM unless noted
SK-OV-3 ovarian = conditions: 10 µM unless noted
HS 578T breast = conditions: 10 µM unless noted
BT-549 breast = conditions: 10 µM
HCC-2998 colon = conditions: 10 µM unless noted
HT29 colon = conditions: 10 µM unless noted

`O=C(CC1(O)C(=O)Nc2ccc(F)cc21)c1ccc(C(=O)NCC2CCC3(CC2)OOC2(CCCCC2)OO3)cc1` (centres undefined) was tested, and the growth (A549/ATCC NSCLC) was -66.5% (active), the growth (DU-145 prostate) was 3.83% (active) and the growth (K-562 leukemia) was 14.9%. For the same compound, the growth (RXF 393 renal) was 59.4%, the growth (SF-295 CNS) was 79.3% and the growth (UACC-257 melanoma) was 70.4%. The growth (HCT-15 colon) was 74.1%, the growth (LOX IMVI melanoma) was 39.1% and the growth (SN12C renal) was 51.4%. For the same compound, the growth (CAKI-1 renal) was -15.9% (active), the growth (A498 renal) was 65% and the growth (HL-60(TB) leukemia) was -64.2% (active). It also gave a growth (MOLT-4 leukemia) of 22.5%, a growth (OVCAR-8 ovarian) of 19.7% and a growth (OVCAR-4 ovarian) of 65.6%. The growth (SK-OV-3 ovarian) was 91.1%, the growth (HS 578T breast) was 73.8% and the growth (BT-549 breast) was 78%. The growth (HCC-2998 colon) was 113%.

`O=C(C(=O)N1CCCC1)c1cn(CCCCCn2cc(C(=O)C(=O)N3CCCC3)c3ccccc32)c2ccccc12` gave a growth (A549/ATCC NSCLC) of 85.2%, a growth (DU-145 prostate) of 100% and a growth (K-562 leukemia) of 68.8%. It also gave a growth (RXF 393 renal) of 108%, a growth (SF-295 CNS) of 93.9% and a growth (UACC-257 melanoma) of 102%. It also gave a growth (HCT-15 colon) of 97.5%, a growth (SN12C renal) of 82.3% and a growth (CAKI-1 renal) of 73.9%. The growth (A498 renal) was 94.1%, the growth (HL-60(TB) leukemia) was 109% and the growth (OVCAR-8 ovarian) was 90.8%. The growth (OVCAR-4 ovarian) was 73%, the growth (SK-OV-3 ovarian) was 103% and the growth (HS 578T breast) was 94.4%. It also gave a growth (BT-549 breast) of 90% and a growth (HCC-2998 colon) of 103%.

In the case of `ClCCN(CCCl)c1ccc(/C=C\c2ccnc3ccccc23)cc1`, the growth (A549/ATCC NSCLC) is reported as 71%, the growth (DU-145 prostate) is reported as 90.6% and the growth (K-562 leukemia) is reported as 60.9%. For the same compound, the growth (RXF 393 renal) was 99%, the growth (SF-295 CNS) was 69.4% and the growth (UACC-257 melanoma) was 47.1%. It also gave a growth (HCT-15 colon) of 75%, a growth (LOX IMVI melanoma) of 80.3% and a growth (SN12C renal) of 75.7%. For the same compound, the growth (A498 renal) was 68.2%, the growth (HL-60(TB) leukemia) was 46.8% and the growth (MOLT-4 leukemia) was 69.8%. The growth (OVCAR-8 ovarian) was 79.8%, the growth (OVCAR-4 ovarian) was 82.3% and the growth (SK-OV-3 ovarian) was 101%. For the same compound, the growth (HS 578T breast) was 89.9%, the growth (BT-549 breast) was 70.5% and the growth (HCC-2998 colon) was 91.6%.

`COc1ccc(C(=O)c2ccc([As]=O)cc2)cc1` (centres undefined) was tested, and the growth (A549/ATCC NSCLC) was -71.8% (active), the growth (K-562 leukemia) was 0.914% (active) and the growth (RXF 393 renal) was -99.6% (active). The growth (SF-295 CNS) was -97.9% (active), the growth (UACC-257 melanoma) was -95.7% (active) and the growth (HCT-15 colon) was -73% (active). For the same compound, the growth (HT29 colon) was -68.9% (active), the growth (LOX IMVI melanoma) was -97.1% (active) and the growth (SN12C renal) was -52.8% (active). For the same compound, the growth (CAKI-1 renal) was -98.7% (active), the growth (A498 renal) was -100% (active) and the growth (HL-60(TB) leukemia) was -47.4% (active). For the same compound, the growth (MOLT-4 leukemia) was -24.5% (active), the growth (OVCAR-8 ovarian) was -84.2% (active) and the growth (OVCAR-4 ovarian) was -91.4% (active). The growth (SK-OV-3 ovarian) was -99.8% (active), the growth (HS 578T breast) was -1.54% (active) and the growth (BT-549 breast) was -99.6% (active). For the same compound, the growth (HCC-2998 colon) was -88.5% (active).

`N#C[Se]CCCNS(=O)(=O)C1CC2C=CC1C2` (centres undefined) was tested, and the growth (A549/ATCC NSCLC) was -34.1% (active), the growth (DU-145 prostate) was -68% (active) and the growth (K-562 leukemia) was 5.87% (active). The growth (RXF 393 renal) was -90% (active), the growth (SF-295 CNS) was -80.7% (active) and the growth (UACC-257 melanoma) was -55.3% (active). For the same compound, the growth (HCT-15 colon) was -1.27% (active), the growth (HT29 colon) was 1.16% (active) and the growth (LOX IMVI melanoma) was -76.8% (active). The growth (SN12C renal) was -25.6% (active), the growth (CAKI-1 renal) was -99.1% (active) and the growth (HL-60(TB) leukemia) was -41.1% (active). The growth (MOLT-4 leukemia) was 5.9% (active), the growth (OVCAR-8 ovarian) was -27.1% (active) and the growth (OVCAR-4 ovarian) was 10%. The growth (SK-OV-3 ovarian) was -36.4% (active), the growth (HS 578T breast) was -25.9% (active) and the growth (BT-549 breast) was -71.3% (active). The growth (HCC-2998 colon) was 4.61% (active).

For `O=C1NC2(CCNCC2)Nc2ccccc21`, the growth (A549/ATCC NSCLC) was 69.1%, the growth (DU-145 prostate) was 108% and the growth (RXF 393 renal) was 111%. The growth (SF-295 CNS) was 107%, the growth (UACC-257 melanoma) was 85.7% and the growth (HCT-15 colon) was 113%. For the same compound, the growth (HT29 colon) was 98.2%, the growth (LOX IMVI melanoma) was 102% and the growth (SN12C renal) was 99.1%. It also gave a growth (A498 renal) of 95.5%, a growth (HL-60(TB) leukemia) of 95.6% and a growth (MOLT-4 leukemia) of 84.7%. The growth (OVCAR-8 ovarian) was 84.4%, the growth (OVCAR-4 ovarian) was 116% and the growth (SK-OV-3 ovarian) was 103%. The growth (HS 578T breast) was 102%, the growth (BT-549 breast) was 108% and the growth (HCC-2998 colon) was 103%.

`[Cl][Hg][n]1cnc2c(Cl)c(Cl)c(Cl)cc21` gave a growth (A549/ATCC NSCLC) of 86.7%, a growth (DU-145 prostate) of 100% and a growth (K-562 leukemia) of 96.5%. For the same compound, the growth (RXF 393 renal) was 140%, the growth (SF-295 CNS) was 96.1% and the growth (UACC-257 melanoma) was 96.2%. For the same compound, the growth (HCT-15 colon) was 100%, the growth (HT29 colon) was 81.2% and the growth (LOX IMVI melanoma) was 79.6%. It also gave a growth (SN12C renal) of 102%, a growth (CAKI-1 renal) of 103% and a growth (A498 renal) of 104%. It also gave a growth (HL-60(TB) leukemia) of 99.9%, a growth (MOLT-4 leukemia) of 107% and a growth (OVCAR-8 ovarian) of 101%. The growth (OVCAR-4 ovarian) was 109%, the growth (SK-OV-3 ovarian) was 113% and the growth (HS 578T breast) was 79.5%. It also gave a growth (BT-549 breast) of 112% and a growth (HCC-2998 colon) of 107%.

For `COP(=S)(OC)Oc1ccc(SC)c(C)c1`, the growth (DU-145 prostate) was 111%, the growth (K-562 leukemia) was 99.6% and the growth (RXF 393 renal) was 107%. For the same compound, the growth (SF-295 CNS) was 91.5%, the growth (HCT-15 colon) was 105% and the growth (HT29 colon) was 103%. For the same compound, the growth (LOX IMVI melanoma) was 93.3%, the growth (SN12C renal) was 100% and the growth (CAKI-1 renal) was 92.6%. The growth (A498 renal) was 94.3%, the growth (SK-OV-3 ovarian) was 100% and the growth (HS 578T breast) was 110%. The growth (BT-549 breast) was 83.9% and the growth (HCC-2998 colon) was 104%.
